The results in this text go back to PubChem BioAssay (Tox21).

Each structure is given as a SMILES string. Results filed as inconclusive are left out. Values without a mark were called inactive. Calls of active or inactive are those of the source. Unless noted, calls follow the shape of the dose curve; as a rule, active = well fitted curve in the direction sought with a large enough effect in the repeat runs; inconclusive = weak or mixed curves; inactive = no such curve, though single readings can be large; an effect the other way counts as inactive or inconclusive.

Test [1] can be described thus: qHTS assay to identify small molecule antagonists of the peroxisome proliferator-activated receptor delta (PPARd) signaling pathway - cell viability counter screen (AID 743213). Also: nearly all actives have a fitted effect of over 50% in size. Also: potency is read from the fitted curve at half-maximal effect. In short, it runs like this: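 Viability counter-screen, qHTS format: PPARd-bla HEK293H, L165041 300 nM final, 17 h compound exposure at 37 C, CellTiter-Glo luminescence after 30 min RT.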
A general note: Quantitative high-throughput screening tests each substance at several concentrations.

Test [2] addresses Bile acid receptor (Homo sapiens) (UniProt Q96RI1). Nature of the test: qHTS assay to identify small molecule antagonists of the farnesoid-X-receptor (FXR) signaling pathway (AID 743217; active = well fitted inhibition curve with a large enough effect in the signal ratio in the repeat runs, not every such curve was filed as active; the % refers to the signal ratio). In short, it runs like this:
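Read-out: beta-lactamase FRET fluorescence (LiveBLAzer B/G substrate, 2 h, room temperature) in GeneBLAzer FXR-UAS-bla HEK 293T cells. Compounds were co-dosed with 50 uM chenodeoxycholic acid (final) and incubated 16 h at 37 °C.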

Test [3] is described as follows: qHTS assay to identify small molecule agonists of the farnesoid-X-receptor (FXR) signaling pathway - cell viability counter screen (AID 743218). Also: nearly all actives have a fitted effect of over 45% in size. Also: potency is read from the fitted curve at half-maximal effect. In short, it runs like this:
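Luminescence from CellTiter-Glo, read after 30 min at RT, reports viability of GeneBLAzer FXR-UAS-bla HEK 293T cells treated 16 h with compounds in the wells used for the beta-lactamase reporter.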

Test [4] deals with Bile acid receptor (Homo sapiens) (UniProt Q96RI1). The test is described as follows: qHTS assay to identify small molecule agonists of the farnesoid-X-receptor (FXR) signaling pathway (AID 743220; active = well fitted activation curve with a large enough effect in the signal ratio in the repeat runs, not every such curve was filed as active; the % refers to the signal ratio). In short, it runs like this:
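FXR-UAS-bla HEK 293T cells carrying a UAS-driven beta-lactamase reporter were plated for 5 h at 37C/5% CO2, then exposed to DMSO-dissolved Tox21 10K compounds for 16 h at 37C. A LiveBLAzer B/G FRET substrate was loaded for 2 h at room temperature before fluorescence reading.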

Test [5] in a line: qHTS assay to identify small molecule antagonists of the farnesoid-X-receptor (FXR) signaling pathway - cell viability counter screen (AID 743221; active = well fitted cell-killing curve with a large enough effect in the repeat runs, not every such curve was filed as active; also: nearly all actives have a fitted effect of over 50% in size; also: potency is read from the fitted curve at half-maximal effect). The gist of the method: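 Multiplexed counter screen: viability of FXR-bla HEK 293T cells under agonist stimulation by chenodeoxycholic acid (50 uM, final) and test compound for 16 h at 37 C, measured by CellTiter-Glo luminescence in the reporter wells.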

Test [6] concerns the target Vitamin D3 receptor (Homo sapiens) (UniProt P11473). The test is described as follows: qHTS assay to identify small molecule agonists of the vitamin D receptor (VDR) signaling pathway (AID 743222; calls by dose curve). In short, it runs like this:
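Beta-lactamase reporter readout (LiveBLAzer B/G FRET, 2 h RT) in VDR-bla cells after 16 h compound treatment at 37C, 5% CO2; cells pre-incubated 4 h before pin transfer of DMSO solutions.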

Test [7] shares this target. The test is described as follows: qHTS assay to identify small molecule antagonists of the vitamin D receptor (VDR) signaling pathway (AID 743223; active = well fitted inhibition curve with a large enough effect in the signal ratio in the repeat runs, not every such curve was filed as active; the % refers to the signal ratio). The gist of the method: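 Cells carrying a VDR-driven beta-lactamase reporter (VDR-bla) were co-treated with compound and 3 nM final 1alpha,25-dihydroxyvitamin D3 for 16 h at 37C; reporter activity was measured as FRET substrate fluorescence after 2 h at room temperature.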

Test [8] is described as follows: qHTS assay to identify small molecule agonists of the vitamin D receptor (VDR) signaling pathway - cell viability counter screen (AID 743224). Also: nearly all actives have a fitted effect of over 50% in size. Also: potency is read from the fitted curve at half-maximal effect. In short, it runs like this: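 Cytotoxicity counter screen: VDR-bla cells, 16 h compound exposure at 37C, 5% CO2; CellTiter-Glo luminescence, 30 min RT, same wells as bla read.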
Test [9] is described as follows: qHTS assay to identify small molecule antagonists of the vitamin D receptor (VDR) signaling pathway - cell viability counter screen (AID 743225). Also: nearly all actives have a fitted effect of over 50% in size. Also: potency is read from the fitted curve at half-maximal effect. In short, it runs like this:
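HEK293T VDR-bla; cpd + 1a,25-(OH)2D3 3 nM final, 16 h 37C/5% CO2; B/G FRET substrate 2 h RT; then CellTiter-Glo 30 min RT, luminescence.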

Test [10] can be described thus: qHTS assay to identify small molecule agonists of the NFkB signaling pathway - cell viability counter screen (AID 1159515; calls by dose curve; also: series mostly up to about 61 µM; nearly all actives have a fitted effect of over 55% in size). The gist of the method:
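ME-180 NFkB-bla cells, 2,000/well; overnight attach; compound 5 hr, 37 C/5% CO2; LiveBLAzer substrate 1.5 hr RT; then CellTiter-Glo in same wells, 30 min RT, luminescence read.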

The nature of test [11]: qHTS assay to identify small molecule agonists of the endoplasmic reticulum stress response signaling pathway (AID 1159516; active = well fitted activation curve with a large enough effect in the signal ratio in the repeat runs, not every such curve was filed as active; the % refers to the signal ratio; also: potency is read from the fitted curve at half-maximal effect). The gist of the method:
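HeLa ESRE-bla reporter line; cpd 5 h, 37 C/5% CO2; LiveBLAzer B/G FRET substrate 2 h RT; ex 405, em 460/530 nm.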

Test [12] is described as follows: qHTS assay to identify small molecule agonists of the endoplasmic reticulum stress response signaling pathway - cell viability counter screen (AID 1159517; calls by dose curve). In short, it runs like this:
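Steps: seed 1,500 ESRE-bla HeLa cells per well; incubate overnight at 37 C, 5% CO2; add compounds in DMSO for 5 hr; run FRET substrate 2 hr RT; add CellTiter-Glo, wait 30 min, read luminescence.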

A short description of test [13]: qHTS assay to identify small molecule antagonists of the retinoid-related orphan receptor gamma (ROR-gamma) signaling pathway - cell viability counter screen (AID 1159520). Also: nearly all actives have a fitted effect of over 50% in size. The gist of the method:
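Tet-on ROR gamma CHO cells were given compounds for 2 hr, then doxycycline hyclate at 1 uM final, and incubated 16 hr at 37 C. Viability was measured as ATP content by CellTiter-Glo luminescence.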

Test [14] addresses Nuclear receptor ROR-gamma (Homo sapiens) (UniProt P51449). The test is described as follows: qHTS assay to identify small molecule antagonists of the retinoid-related orphan receptor gamma (ROR-gamma) signaling pathway (AID 1159521). In short, it runs like this:
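Cells were plated, rested 4 h at 37 C, exposed to compounds for 2 h, then given 1 uM final doxycycline hyclate to induce RORγ expression. After 16 h, ONE-Glo luminescence from the ROR response element reporter was measured.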

Test [15] is described as follows: qHTS assay to identify small molecule agonists of the AP-1 signaling pathway - cell viability counter screen (AID 1159525; calls by dose curve; also: nearly all actives have a fitted effect of over 55% in size). In short, it runs like this:
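Same-well cytotoxicity counter screen of the Tox21 10K library in ME-180 cells. The readout is ATP-dependent luminescence after 5 h compound treatment. Data are normalised to DMSO and tetra n-octyl ammonium bromide controls.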

Test [16] is described as follows: qHTS assay to identify small molecule agonists of the peroxisome proliferator-activated receptor delta (PPARd) signaling pathway - cell viability counter screen (AID 743211). Also: nearly all actives have a fitted effect of over 55% in size. Also: potency is read from the fitted curve at half-maximal effect. In short, it runs like this: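 Counter screen for cytotoxicity run in parallel with the PPARd reporter screen. Beta-lactamase reporter HEK293H cells exposed to compounds 17 h; ATP-based CellTiter-Glo luminescence quantified viability.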

In test [17] the target is Peroxisome proliferator-activated receptor delta (Homo sapiens) (UniProt Q03181). The test is described as follows: qHTS assay to identify small molecule agonists of the peroxisome proliferator-activated receptor delta (PPARd) signaling pathway (AID 743212; calls by dose curve). In short, it runs like this: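 Read-out: beta-lactamase FRET fluorescence after 2 h room-temperature incubation with LiveBLAzer B/G substrate. Cells were HEK293H carrying a UAS-bla reporter for PPARd, treated at 37 C with DMSO-dissolved compounds.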

A short description of test [18]: qHTS assay to identify small molecule agonists of the AP-1 signaling pathway (AID 1159526; calls by dose curve).
Test [19] deals with Peroxisome proliferator-activated receptor delta (Homo sapiens) (UniProt Q03181). The test is described as follows: qHTS assay to identify small molecule antagonists of the peroxisome proliferator-activated receptor delta (PPARd) signaling pathway (AID 743215; active = well fitted inhibition curve with a large enough effect in the signal ratio in the repeat runs, not every such curve was filed as active; the % refers to the signal ratio;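 also: cells stimulated with agonist L165041 at 300 nM final during compound exposure; series mostly up to about 62 µM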). In short, it runs like this: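 HEK293H GeneBLAzer PPARd UAS-bla reporter cells; cpd + L165041 300 nM final, 17 h 37 C; LiveBLAzer B/G FRET substrate 2 h RT; fluorescence intensity read-out. Antagonist mode.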

Chain of Peroxisome proliferator-activated receptor delta (Homo sapiens) (Q03181 whole entry, looked up): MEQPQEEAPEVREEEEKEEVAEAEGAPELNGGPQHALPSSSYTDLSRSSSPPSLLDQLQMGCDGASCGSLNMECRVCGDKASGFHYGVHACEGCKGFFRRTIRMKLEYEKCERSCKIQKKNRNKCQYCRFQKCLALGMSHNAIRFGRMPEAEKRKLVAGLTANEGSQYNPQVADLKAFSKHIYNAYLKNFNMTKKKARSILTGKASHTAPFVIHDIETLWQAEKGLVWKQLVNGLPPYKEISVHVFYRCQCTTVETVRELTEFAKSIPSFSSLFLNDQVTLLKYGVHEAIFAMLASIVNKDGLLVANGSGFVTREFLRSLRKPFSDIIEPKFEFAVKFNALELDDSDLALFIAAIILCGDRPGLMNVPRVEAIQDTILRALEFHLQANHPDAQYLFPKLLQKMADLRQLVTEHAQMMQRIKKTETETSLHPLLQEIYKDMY
Chain of Vitamin D3 receptor (Homo sapiens) (P11473 whole entry, looked up): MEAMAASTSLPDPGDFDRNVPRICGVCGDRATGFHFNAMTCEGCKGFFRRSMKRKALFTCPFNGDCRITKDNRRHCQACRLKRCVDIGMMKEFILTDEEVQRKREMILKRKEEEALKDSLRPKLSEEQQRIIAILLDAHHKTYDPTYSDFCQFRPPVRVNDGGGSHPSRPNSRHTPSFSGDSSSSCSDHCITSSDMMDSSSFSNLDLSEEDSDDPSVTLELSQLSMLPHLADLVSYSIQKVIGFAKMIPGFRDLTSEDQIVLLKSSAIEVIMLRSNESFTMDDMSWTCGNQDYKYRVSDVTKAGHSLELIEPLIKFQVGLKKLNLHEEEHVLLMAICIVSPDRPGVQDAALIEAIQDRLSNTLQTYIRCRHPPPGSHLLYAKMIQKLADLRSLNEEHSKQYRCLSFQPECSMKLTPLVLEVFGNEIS
Chain of Bile acid receptor (Homo sapiens) (Q96RI1 whole entry, looked up): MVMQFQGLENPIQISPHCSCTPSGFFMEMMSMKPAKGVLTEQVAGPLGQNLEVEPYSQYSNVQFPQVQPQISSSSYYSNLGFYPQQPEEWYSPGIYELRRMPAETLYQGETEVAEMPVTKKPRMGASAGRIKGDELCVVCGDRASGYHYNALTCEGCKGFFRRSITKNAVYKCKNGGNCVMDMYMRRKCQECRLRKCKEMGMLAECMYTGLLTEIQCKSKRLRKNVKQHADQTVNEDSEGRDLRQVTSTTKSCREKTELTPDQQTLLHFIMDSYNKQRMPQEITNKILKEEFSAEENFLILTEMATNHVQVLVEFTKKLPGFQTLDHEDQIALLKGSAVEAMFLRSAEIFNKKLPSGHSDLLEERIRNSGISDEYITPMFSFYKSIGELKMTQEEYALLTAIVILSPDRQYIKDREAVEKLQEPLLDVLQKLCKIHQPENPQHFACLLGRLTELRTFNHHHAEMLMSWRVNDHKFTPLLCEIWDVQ

Turning to `O=S1(=O)c2cccc3cccc(c23)N1CCCN1CCN(c2ccc(F)cc2)CC1`, the Potency entry in test [1], in [3], in [5], in test [7], in test [8] and in test [9] was “inactive” each time. Moreover, the Potency entry in test [10], in [11], in test [13], in [14] and in test [15] was “inactive” in each case. The outcome in test [2], in test [4], in test [6] and in test [12] was inactive.
`CC(Cc1cccc(C(F)(F)F)c1)NCCOC(=O)c1ccccc1` (configuration not stated): the Potency is 21.1 µM (active) in test [16], 18.8 µM (active) in test [1], 21.1 µM (active) in [3] and 23.7 µM (active) in test [8]. Moreover, the molecule was classed as inactive in test [17] and in test [12]. The Potency result in test [10], in test [11], in test [13], in test [14] and in test [15] was “inactive” each time.
As for `O=C(O)Cn1c(C(=O)Nc2nc(-c3ccccc3Cl)cs2)cc2ccccc21`, the Potency entry in test [16], in [1], in [3], in test [5], in test [7] and in test [8] was “inactive” throughout. In addition, the Potency entry in test [9], in test [10], in [11], in test [13], in test [14] and in [15] was “inactive” throughout. The call in [4] and in test [12] was inactive.
As for `CC(O)C1CCCCC1` (configuration not stated), the Potency result in test [16], in [3], in test [5], in test [8], in test [9] and in test [10] was “inactive” in each case. For the same molecule, the Potency entry in test [11], in test [14], in test [15] and in test [18] was “inactive” throughout. The result in test [17], in test [6] and in [12] was inactive.
For the molecule `Cc1occc1S`, the Potency entry in test [16], in test [3], in [5], in [7], in test [8] and in test [9] was “inactive” throughout. Moreover, the Potency result in test [10], in test [11], in [13], in [14] and in test [15] was “inactive” each time. For the same molecule, the molecule was classed as inactive in test [17], in test [6] and in [12].
Take `CCCCCC/C=C/C=O`: the molecule was called inactive in [17] and in test [12]. In addition, the Potency entry in [3], in test [5], in test [8], in [9], in test [10] and in [11] was “inactive” in each case. Besides, the Potency result in [13], in test [14] and in [15] was “inactive” throughout.
Take `CN(C)CC/C=C1\c2ccccc2COc2ccccc21`: the Potency in [16] was 26.6 µM (active). The call in test [2], in [4], in [6] and in [12] was inactive. Besides, the Potency entry in [5], in test [7], in test [8], in test [9], in test [10] and in [11] was “inactive” throughout. Besides, the Potency entry in [13], in test [14] and in test [15] was “inactive” throughout.
As for `CCOC(=O)[C@H](CCc1ccccc1)N[C@H]1CCc2ccccc2N(CC(=O)O)C1=O`, the Potency is 29.8 µM (active) in test [16]; 26.6 µM (active) in test [1]; 29.8 µM (active) in test [5]; 21.1 µM (active) in [8]; 21.3 µM (active) in test [9]; 21.3 µM (active) in test [11]. Further, the Potency result in [10], in test [13], in test [14] and in test [15] was “inactive” in each case. Besides, the molecule was classed as inactive in test [12].
Regarding `c1ccc(-c2nc[nH]c2-c2ccccc2)cc1`, the Potency result in [16], in test [3], in [5], in test [7], in test [8] and in [9] was “inactive” in each case. In addition, the Potency entry in test [10], in test [11], in [14], in test [15] and in test [18] was “inactive” each time. Moreover, the result in [17], in [19] and in [12] was inactive.
Consider `CCCCCCCCCO`, for which the Potency result in [16], in [1], in test [3], in [5], in test [7] and in [8] was “inactive” each time. Also, the Potency result in test [9], in test [10], in test [11], in test [13], in test [14] and in test [15] was “inactive” in each case. For the same molecule, the molecule was called inactive in [4], in test [6] and in [12].
